Screening data: PubChem, National Center for Advancing Translational Sciences (NCATS)
This is a sample that favours compounds with a hit; in the whole collection about 2.4% have one here.
Cruzain Triton = qHTS Assay for Promiscuous and Specific Inhibitors of Cruzain (with detergent); Potency, µM, most hits filed as inhibitors; actives 0.43% (n = 200,000); purified cruzain, Z-FR-AMC fluorescence, 0.01% Triton; also: nearly all actives have a fitted effect of over 40% in size
Target sequence (P25779 123-467 limits assumed): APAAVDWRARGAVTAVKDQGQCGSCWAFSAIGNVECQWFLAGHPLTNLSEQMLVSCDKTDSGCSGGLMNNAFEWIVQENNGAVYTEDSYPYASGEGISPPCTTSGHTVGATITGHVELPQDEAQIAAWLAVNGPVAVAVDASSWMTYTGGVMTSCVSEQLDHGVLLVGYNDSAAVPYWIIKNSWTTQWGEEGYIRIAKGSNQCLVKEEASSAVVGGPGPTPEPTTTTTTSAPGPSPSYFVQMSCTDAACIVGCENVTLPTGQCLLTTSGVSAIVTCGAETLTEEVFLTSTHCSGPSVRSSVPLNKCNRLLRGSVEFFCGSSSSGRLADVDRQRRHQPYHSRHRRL
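Detergent-containing run (0.01% Triton X-100) in acetate buffer pH 5.5 with 5 mM DTT: enzyme at 1.5 nM final, 15 min compound preincubation at room temperature, then 2 uM Z-FR-AMC substrate. Activity taken as 60 s fluorescence increase at 360/450 nm.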
Cruzain noTriton = qHTS Assay for Promiscuous and Specific Inhibitors of Cruzain (without detergent) | Potency, µM, usual class: inhibitors | Cruzipain (Trypanosoma cruzi), P25779 | purified cruzain, Z-FR-AMC fluorescence, no detergent | actives 2.3% (n = 200,000); also: nearly all actives have a fitted effect of over 40% in size
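Purified cruzain at 1.5 nM, pre-incubated 15 min with compound at room temperature in 100 mM sodium acetate pH 5.5, 5 mM DTT, 0.00005% Triton X-100. Reaction started with 2 uM Z-FR-AMC; AMC fluorescence increase over 60 s gives rate.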
A number is an active result. Calls follow the shape of the dose curve; as a rule, active = well fitted curve in the direction sought with a large enough effect; inconclusive = small, poorly fitted or top-dose-only effect, or another doubt; inactive = no such curve, though single readings can be large; an effect the other way counts as inactive or inconclusive.

`O=C(Cc1csc(Nc2nc(=S)[nH]c3ccccc23)n1)NCc1ccccc1Cl` gave Cruzain Triton inactive and Cruzain noTriton inconclusive.
For CCOc1ccc2c(c1)C(c1ccc(C)cc1)=NNC(c1ccc(OC)cc1)=N2 the results were Cruzain Triton inactive and Cruzain noTriton 16µM.
COc1ccc(/C=N/NC(=O)c2cccnc2)cc1CSc1nc2ccccc2s1 was read as Cruzain Triton inactive and Cruzain noTriton inconclusive.
Screening O=C(Nc1ccc2c(c1)OCO2)[C@@H]1[C@@H]2C(=O)N(C3CCCCC3)C(=O)[C@@H]2C2c3ccccc3C=CN21 (stereo partly drawn) returned Cruzain Triton inactive and Cruzain noTriton 20µM.
COC(=O)[C@@H]1C[C@@]2(O)[C@H](O)[C@H](O)[C@H](O)C[C@H]2N1Cc1ccc(N2CCN(C)CC2)cc1 was read as Cruzain Triton inactive and Cruzain noTriton inactive.
CCCCNS(=O)(=O)c1ccc2nc(-c3cccnc3)cc(C(=O)NCCCOC(C)C)c2c1 was read as Cruzain Triton inactive and Cruzain noTriton inactive.
Cc1ccc(CNC(=O)CCCn2c(=O)c3ccccc3n(CC(=O)Nc3ccc(C)c(C)c3)c2=O)cc1 was read as Cruzain Triton inactive and Cruzain noTriton inactive.
`Cc1cccc2sc(NNC(=O)c3ccc(S(=O)(=O)N4CCc5ccccc5C4)cc3)nc12` gave Cruzain Triton inactive and Cruzain noTriton 7.9µM.
Screening Cc1c(N=Cc2cccs2)c(=O)n(-c2ccccc2)n1C returned Cruzain Triton inactive and Cruzain noTriton inactive.
For O=C(COC(=O)c1c2c(nc3ccccc13)CCCCC2)NCc1ccc2c(c1)OCO2 the results were Cruzain Triton inactive and Cruzain noTriton inactive.
For CCc1ccc(-n2cnc3cc(C(=O)NCc4ccc(C)cc4)ccc32)cc1 the results were Cruzain Triton inactive and Cruzain noTriton inactive.
For CCn1c2ccccc2c2cc(NC(=O)CSc3nnc(-c4cccc(Cl)c4)o3)ccc21 the results were Cruzain Triton inactive and Cruzain noTriton 10µM.
For COc1cc(/C=C(\C#N)C(N)=O)cc(CSc2nc3ccccc3s2)c1O the results were Cruzain Triton inactive and Cruzain noTriton inactive.
`Cc1cccc(-c2nc3nc(C)cc(NC(C)c4ccccc4)n3n2)c1` (stereo not drawn) gave Cruzain Triton inactive and Cruzain noTriton inactive.
`O=C1c2ccccc2-c2ccc(N=[N+]([O-])c3ccc4c(c3)C(=O)c3ccccc3-4)cc21` gave Cruzain Triton inactive and Cruzain noTriton inactive.
`CCOC(=O)C1=C(CSc2nc(CC)c(C)cc2C#N)OC(N)=C(C#N)C1c1ccccc1` (stereo not drawn) gave Cruzain Triton inactive and Cruzain noTriton inactive.
For S=C(Nc1ccccc1)Nc1nc2ccccc2n1CCOc1ccc(Cl)cc1 the results were Cruzain Triton inactive and Cruzain noTriton 10µM.
`COc1ccc(OCC(=O)N2CCN(C(=O)c3cccc(OC)c3)CC2)cc1` gave Cruzain Triton inactive and Cruzain noTriton inactive.
For Cc1c(/C=N/NC(=O)c2ccc(O)cc2)c2ccccn2c1C(=O)c1ccc(F)cc1 the results were Cruzain Triton inactive and Cruzain noTriton inconclusive.
`COCCNc1nc2c(S(=O)(=O)c3ccccc3)nnn2c2ccc(Cl)cc12` gave Cruzain Triton inactive and Cruzain noTriton inactive.
COc1ccc(C2CC(=O)N3CN(C4CCCCC4)CSC3=C2C#N)cc1 (stereo not drawn) was read as Cruzain Triton 20µM and Cruzain noTriton inactive.
For Cc1cccc(Cn2c(SCc3ccc(C(=O)NCCc4ccccc4)cc3)nc3ccncc32)c1 the results were Cruzain Triton inactive and Cruzain noTriton inactive.
c1ccc(CNc2oc(-c3ccccc3)nc2-c2ccccc2)cc1 was read as Cruzain Triton inactive and Cruzain noTriton inactive.
COc1ccccc1CNC(=O)c1ccc2nc3[nH]c4ccccc4c3nc2c1 was read as Cruzain Triton inactive and Cruzain noTriton inconclusive.
For Cc1nn(CCC(=O)NCc2ccc(Cl)cc2)c(=O)c2nn(-c3ccccc3)c(C)c12 the results were Cruzain Triton inactive and Cruzain noTriton inactive.
For CCOc1ccccc1Nc1ncnc2c1c(-c1ccccc1)cn2-c1ccc(OC)cc1 the results were Cruzain Triton inactive and Cruzain noTriton 10µM.
`COCCn1nnnc1CN(Cc1cc2cc(OC)c(OC)cc2[nH]c1=O)C1CCCC1` gave Cruzain Triton inactive and Cruzain noTriton inactive.
COC(=O)CNC(=O)[C@@]1(C)C=C[C@@H](Cc2ccccc2)N1C(C)=O was read as Cruzain Triton inactive and Cruzain noTriton inactive.
COc1ccccc1Nc1sc(C(=O)c2ccc(F)cc2)c(N)c1S(=O)(=O)c1ccc(C)cc1 was read as Cruzain Triton inactive and Cruzain noTriton 7.9µM.
For Cc1c(Cl)cccc1NC(=O)c1ncn(-c2ccccc2)n1 the results were Cruzain Triton inactive and Cruzain noTriton inactive.
`COc1cc(/C=C/c2nc(C#N)c(NC(C)c3ccccc3)o2)cc(OC)c1OC` (stereo not drawn) gave Cruzain Triton inactive and Cruzain noTriton inconclusive.
Screening O=C(Nc1cc(Cl)cc(Cl)c1)c1cc(S(=O)(=O)N2CCc3ccccc3C2)ccc1F returned Cruzain Triton inactive and Cruzain noTriton 16µM.
Screening COCCCNC(=O)c1c(NC(=O)Cc2coc3cc(C)ccc23)sc2c1CCCC2 returned Cruzain Triton inactive and Cruzain noTriton inactive.
O=C1N/C(=N/N=C/c2ccccc2)SC1(c1ccccc1)c1ccccc1 was read as Cruzain Triton inactive and Cruzain noTriton 3.98µM.
Screening COc1ccc(C2c3[nH]c4ccccc4c3CCN2C(=O)CCC2CCCC2)cc1 (stereo not drawn) returned Cruzain Triton inactive and Cruzain noTriton 16µM.
For O=C(CN1CCN(c2ccccc2)CC1)Nc1ccc2c(c1)CCC2 the results were Cruzain Triton inactive and Cruzain noTriton inactive.
Screening Cc1ccccc1NC(=O)c1cc(C(=O)c2cc(Cl)ccc2O)cn(-c2ccccc2C)c1=O returned Cruzain Triton inactive and Cruzain noTriton 7.94µM.
For CCOC(=O)c1scc(-c2ccc(C)cc2)c1S(=O)(=O)N1CCN(c2ccccc2F)CC1 the results were Cruzain Triton inactive and Cruzain noTriton inactive.
Screening O=C(CCC1CCCC1)N1CCc2c([nH]c3ccccc23)C1c1ccc(Cl)cc1 (stereo not drawn) returned Cruzain Triton inactive and Cruzain noTriton 7.9µM.
For COc1ccc2[nH]cc(CCNc3ccnc(-c4cccc(NS(C)(=O)=O)c4)n3)c2c1 the results were Cruzain Triton inactive and Cruzain noTriton inactive.
`Cc1cccc(NC(=S)NNC(=O)COc2ccc(Cl)cc2Cl)c1` gave Cruzain Triton inactive and Cruzain noTriton inconclusive.
For CSc1nnc2c3cc(F)ccc3n(Cc3ccccc3)c2n1 the results were Cruzain Triton inactive and Cruzain noTriton inactive.
For CC(C)Oc1ccc(C(=O)N2CC(=O)Nc3ccc(F)cc3C2c2ccc(F)cc2)cc1 (stereo not drawn) the results were Cruzain Triton inactive and Cruzain noTriton inactive.
For Nc1nc(NCC2CCCO2)nc(Nc2ccc(F)cc2)c1[N+](=O)[O-] (stereo not drawn) the results were Cruzain Triton inactive and Cruzain noTriton inactive.
`Cc1cc(=O)oc2cc(OC(C)C(=O)N3CCOCC3)ccc12` (stereo not drawn) gave Cruzain Triton inactive and Cruzain noTriton inactive.
CCCN1CCN(c2ncnc3sc(C(=O)Nc4cccc(Cl)c4C)c(C)c23)CC1 was read as Cruzain Triton 2.2µM and Cruzain noTriton 16µM.
Screening O=C(NCc1ccco1)c1ccc2c(c1)N(Cc1ccccc1)C(=O)c1ccccc1S2 returned Cruzain Triton inactive and Cruzain noTriton inconclusive.
`COc1ccc(-c2cn(-c3ccc(C)cc3)c(S(=O)(=O)CC(=O)Nc3ccc(F)cc3)n2)cc1` gave Cruzain Triton inactive and Cruzain noTriton 16µM.
Screening CC(=O)c1ccc(NC(=O)CN2C(=O)/C(=C/C=C/c3ccccc3)SC2=S)cc1 returned Cruzain Triton inactive and Cruzain noTriton 10µM.
